# From PubChem
# An excerpt weighted towards active compounds, which were near 2.4% of everything screened.
# POLH inh: qHTS for Inhibitors of Polymerase Eta; recombinant Pol eta, fluorescent DNA replication assay; Potency, µM (highest dose often 114 µM), without a hit: at the top dose activity change, negative = inhibition, actives largely listed as inhibitors; 390,000 tested, 1.2% active; AID 588591, 2011; note: % is set by controls: 0 for no effect and ±100 for the full control effect
#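 Fluorescent replication assay: 50 nM final substrate added after a 15 min room-temperature compound preincubation with 10 nM enzyme. Signal taken at 0 min and again at 10 min.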
# Pol beta inh: qHTS Assay for Inhibitors of DNA Polymerase Beta; AID 485314, 2010; Pol beta primer extension/strand displacement, fluorescence kinetic; P06746; Potency, µM (titrated, usually from 114 µM), inactives show top-dose activity change, negative = inhibition, most hits filed as inhibitors; 340,000 tested, 1.3% active; note: % is set by controls: 0 for no effect and ±100 for the full control effect
#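 Values derive from four-parameter Hill fits of normalized kinetic data: reads at 0 and 10 min following addition of 50 nM substrate to 10 nM Pol beta preincubated 15 min with compound.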
# FEN1 inh: qHTS Assay for the Inhibitors of Human Flap endonuclease 1 (FEN1); 390,000 tested, 0.35% active; P39748; Potency, µM (top dose mostly 114 µM), inactives show at the top dose activity change, negative = inhibition, actives largely listed as inhibitors; Recombinant FEN1 flap cleavage, fluorescence, 15 min; note: % is set by controls: 0 for no effect and ±100 for the full control effect; nearly all actives have a fitted effect of over 65% in size
#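 FEN1 at 10 nM, compound pretreatment for 15 min (room temperature), 50 nM final substrate to initiate; endpoint reads at 0 and 15 min; DMSO-only plates used as vehicle background.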
# POLK inh: qHTS for Inhibitors of Polymerase Kappa. AID 588579, 2011. 400,000 tested, 0.53% active. DNA polymerase kappa (Homo sapiens), Q9UBT6. Potency, µM (highest dose often 107 µM), inactives show at the highest dose activity, negative = inhibition, usual class: inhibitors. purified Pol kappa, fluorescent DNA synthesis assay, 10 min; note: % is set by controls: 0 for no effect and ±100 for the full control effect
#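 10 nM Pol kappa preincubated 15 min at room temperature with compounds, then reaction started with substrate at 50 nM final. Fluorescence read kinetically at 0 and 10 min; buffer-only wells served as negative control.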
# WRN inhibitor: qHTS for Inhibitors of WRN Helicase; Bifunctional 3'-5' exonuclease/ATP-dependent helicase WRN (Homo sapiens), Q14191; WRN helicase unwinding, fluorescent forked duplex, kinetic; Potency, µM (top dose mostly 114 µM), inactives show at the highest dose activity change, negative = inhibition, actives largely listed as inhibitors; 360,000 tested, 0.46% active; AID 651768, 2012; note: % is set by controls: 0 for no effect and ±100 for the full control effect; nearly all actives have a fitted effect of over 55% in size
#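 Kinetic red-fluorescence monitoring (525/598 nm) tracks WRN helicase activity after 100 nM fluorophore-quencher forked duplex and 2 mM ATP are added to 20 nM enzyme pretreated 15 min at room temperature with compound.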
# Pol iota inh: qHTS for Inhibitors of Polymerase Iota; 390,000 tested, 1% active; Pol iota fluorescent replication assay, 10 min; DNA polymerase iota (Homo sapiens), Q9UNA4; Potency, µM (highest dose often 115 µM), for the others: top-dose activity, negative = inhibition, usual class: inhibitors
# Target sequence (Q9UNA4 whole entry, looked up): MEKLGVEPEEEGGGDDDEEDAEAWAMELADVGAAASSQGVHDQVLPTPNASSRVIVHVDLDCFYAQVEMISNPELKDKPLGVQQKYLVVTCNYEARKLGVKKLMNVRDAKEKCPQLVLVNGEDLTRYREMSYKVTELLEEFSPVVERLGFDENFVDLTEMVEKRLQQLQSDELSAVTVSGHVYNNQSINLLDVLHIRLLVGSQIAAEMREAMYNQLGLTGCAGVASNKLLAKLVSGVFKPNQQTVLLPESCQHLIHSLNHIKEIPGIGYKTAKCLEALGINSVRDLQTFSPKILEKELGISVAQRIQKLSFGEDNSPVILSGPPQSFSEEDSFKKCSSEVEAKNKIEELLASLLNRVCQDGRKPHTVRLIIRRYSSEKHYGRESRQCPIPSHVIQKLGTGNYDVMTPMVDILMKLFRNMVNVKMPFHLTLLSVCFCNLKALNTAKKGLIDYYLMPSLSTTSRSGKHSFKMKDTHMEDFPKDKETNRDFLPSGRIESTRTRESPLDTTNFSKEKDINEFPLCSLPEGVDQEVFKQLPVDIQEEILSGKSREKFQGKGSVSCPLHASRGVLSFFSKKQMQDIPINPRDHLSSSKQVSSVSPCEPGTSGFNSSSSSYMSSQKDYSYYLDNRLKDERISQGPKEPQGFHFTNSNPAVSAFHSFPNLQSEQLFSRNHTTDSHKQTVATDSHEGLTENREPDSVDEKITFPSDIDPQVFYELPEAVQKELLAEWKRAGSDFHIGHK
#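 Pol iota at 10 nM preincubated 15 min with compounds at room temperature; reaction started with fluorescent substrate, 50 nM final. Fluorescence read kinetically at 0 and 10 min; buffer-only wells as negative control.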
# Numbers without * were called inactive; ? = inconclusive; nt = not tested or not shown; ! = not active in a repeat; [ ] = remark or other dose. Calls come from the whole dose curve; as a rule, active = well fitted curve in the direction sought with a large enough effect; inconclusive = small, poorly fitted or top-dose-only effect, or another doubt; inactive = no such curve, though single readings can be large; an effect the other way counts as inactive or inconclusive. Potency is the fitted concentration of half-maximal effect.
SMILES,POLH inh,Pol beta inh,FEN1 inh,POLK inh,WRN inhibitor,Pol iota inh
C=CCn1c(SCc2cc(=O)n3ccsc3n2)nc2sc(C)c(C)c2c1=O,?,50.1µM*,6.5%,-42.4%,-11.4%[57.1 µM],31.6µM*
O=C(CCN1CCc2ccccc2C(c2ccccc2)C1)c1ccc2c(c1)OCCO2 (stereo not given),-16.7%,0.9%,17.3%,-7.6%,44.7µM*,?
COc1ccccc1NS(=O)(=O)c1cc(NC(=O)CNC(=O)c2ccccc2)ccc1C,-14.1%,24.9%,-3.0%,-15.6%,-28.8%,-0.5%
O=C(CCS(=O)(=O)c1ccccc1)Nc1ccc(-c2nc3ccccc3s2)c(O)c1,-8.1%,5.0%,8.4%,-5.5%,-1.9%,10.8%
O=c1c(-c2ccc(F)cc2)nc2cnc(Nc3ccccc3)nc2n1C[C@H]1CCCO1,nt,nt,nt,4.7%[60.1 µM],nt,nt
COc1cc(C(c2c(C)[nH][nH]c2=O)c2c(C)[nH][nH]c2=O)ccc1OS(=O)(=O)c1ccccc1,-4.4%,-10.9%,-3.6%,-20.1%,-9.3%[57.1 µM],10µM*
O=C1C(=Cc2cccn2-c2ccccc2)C(=O)c2ccccc21,?,6.8%,-0.8%,-14.6%,-20.3%[57.1 µM],37.3%
Cc1nn(-c2ccccc2)c2nc(N)c(C#N)c(-c3ccc(O)c(O)c3)c12,50.1µM*,?,-23.4%,-3.4%,-10.4%[11.6 µM],?
NC(=S)NN=Cc1nccc2ccccc12,-6.8%,nt,-19.2%,-26.0%,-11.8%,107.8%
CC12CCC(/C(=N/O)C1=O)C2(C)C (stereo not given),nt,nt,14.5%,-4.3%,nt,-2.9%
O=C(Nc1ccc(N2CCOCC2)cc1)Nc1ccc2nc(-c3ccco3)c(-c3ccco3)nc2c1,-18.0%,5.01µM*,1.9%,-17.8%,-9.8%,0.1%
S=c1[nH]nc(-c2ccccc2)n1/N=C/C=C/c1ccco1,-18.9%,44.7µM*,1.4%,-17.3%,-1.0%,52.0%
COc1cc(C=C2C(=O)c3ccccc3C2=O)cc(OC)c1OC,-1.9%,-0.1%,14.2%,-10.5%,-3.6%,89.1µM*
O=C(c1cc2cc3ccc(Cl)cc3nc2o1)N1CCN(c2cccc(Cl)c2)CC1,8.3%,1.2%,-6.2%,-2.5%,nt,-9.7%
C=Cc1c(C)c2cc3nc(cc4[nH]c(cc5nc(cc1[nH]2)C(C)=C5CCC(=O)O)c(CCC(=O)OC)c4C)[C@@]1(C)C3=CC=C(C(=O)OC)[C@H]1C(=O)OC (tested in a mixture with another compound),nt,nt,nt,0.0%[19.4 µM],nt,nt
O=C(Nc1ccc2nc(-c3ccco3)c(-c3ccco3)nc2c1)N1CCCC1,nt,nt,11.2µM*,31.6µM*,nt,3.16µM*
COc1ccccc1CNC(=O)C1CCN(S(=O)(=O)c2c(C)noc2/C=C/c2c(C)cc(C)cc2C)CC1,-27.5%,-0.3%,-5.5%,-1.9%[60.1 µM],nt,43.8%
Cc1ccc(C(=O)COc2ccc3c(C)cc(=O)oc3c2)cc1,-14.9%,7.7%,-12.6%,0.4%,0.6%,5.8%
CCn1nnc2sc3c(c2c1=O)CCC(C)C3 (stereo not given),-9.0%,39.8%,-11.3%,-9.9%,-0.2%,9.6%
Cc1ccc(/C=C/c2nc3ccccc3s2)s1,-10.7%,-7.1%,-14.6%,-8.3%,-3.5%[57.1 µM],24.3%
C[C@H](C(=O)O)c1cccc(Oc2ccccc2)c1,nt,nt,nt,2.1%[19.4 µM],nt,nt
COc1ccc(OC)c(/C=C(/C#N)c2nc(-c3ccc(-c4ccccc4)cc3)cs2)c1,-13.9%,-8.3%,-0.3%,-7.6%,nt,-4.4%
COc1ccc(Cl)cc1C(=O)NCCN(C)C,6.7%,14.3%,-3.2%,-23.4%,-8.0%,9.5%
CC(C(=O)N(C)C1CCS(=O)(=O)C1)N1C(=O)/C(=C/c2cccs2)SC1=S (stereo not given),-12.0%,-24.6%,18.8%,-1.8%,-3.6%,27.6%
CN1CCc2[nH]c3ccc(C(=O)NN)cc3c2C1,-16.4%,39.8µM*,?,?,-8.6%[57.1 µM],?
SMILES,POLH inh,Pol beta inh,FEN1 inh,POLK inh,WRN inhibitor,Pol iota inh
CCc1nnc(NC(=O)c2sc3nc4c(cc3c2N)CCCCCC4)s1,39.8µM*,39.8µM*,-0.7%,-42.8%,-10.3%[11.6 µM],25.1µM*
Cc1cccc(NC(=O)c2cc(-c3ccc(C)c(C)c3O)n[nH]2)c1,-26.1%,-9.2%,-15.6%,11.0%,-6.0%,79.4µM*
COc1nc(N)nc(NC(=O)c2cccs2)c1N=O,-17.2%,nt,-6.3%,2.0%,?,28.2µM*
Cc1cc(-c2nnc(SCC(=O)c3ccc4c(c3)OCCO4)o2)no1,-12.7%,39.8µM*,-4.8%,-6.8%,0.7%,54.1%
NS(=O)(=O)c1ccc(NC(=O)c2cnn3c2NC(=C2CC2)C=C3C(F)F)cc1,nt,nt,-3.7%,-35.4%,nt,?
C[C@@H]1O[C@@H](O[C@H]2[C@H](O)[C@@H](O)[C@H](Oc3c(-c4ccc(O)c(O)c4)oc4cc(O)cc(O)c4c3=O)O[C@@H]2CO)[C@H](O)[C@H](O)[C@H]1O,?,nt,?,?,-16.4%,?
COC(=O)c1ccccc1NC(=O)Cn1ncc2c(C)n(Cc3ccc(F)cc3)c(C)c2c1=O,-2.5%,16.9%,-23.0%,?,nt,?
COc1ccc2c(c1)c(CC(=O)NCc1cc([N+](=O)[O-])ccc1O)c(C)n2C(=O)c1ccc(Cl)cc1,44.7µM*,39.8µM*,0.2%,-34.9%,?,?
COc1ccc(-c2ccnc3cc(C(=O)O)nn23)cc1,0.3%,107.4%,10.9%,-6.0%,-14.8%,56.7%
COc1ccc(OCC(=O)Nc2nnc3n2CCS3)cc1,-2.3%,1.2%,21.9%,-5.5%[60.1 µM],nt,-4.5%
CC(=O)N1CCn2c3c(c(=O)c4cc(C)ccc42)CCC31 (stereo not given),3.5%,-3.1%,-8.6%,-21.8%,-11.2%[57.1 µM],22.4µM*
O=C(c1ccc2nc(-c3ccco3)c(-c3ccco3)nc2c1)N1CCN(c2ccccc2)CC1,-23.5%,11.2µM*,-3.8%,-28.1%,-22.4%,?
COc1ccc2nc(C)cc(SCC(=O)NNC(=O)COc3cccc4ccccc34)c2c1,?,12.6µM*,-15.1%,-21.6%,-13.2%,?
O=c1c2c(nc3cc(-c4ccc(F)cc4)[nH]n13)CCCC2,?,17.8µM*,-11.3%,-21.2%,?,?
S=c1[nH]nc(-c2ccc(Cl)cc2)n1/N=C/C=C/c1ccco1,?,25.1µM*,-14.9%,-20.4%,-26.4%,-12.1%
Cn1c2ccccc2c(=O)c2c(=O)n(C3CCCCC3)c(-c3cccs3)nc21,-6.8%,38.5%,56.2µM*,12.4%,-14.0%[57.1 µM],56.9%
COc1ccc2nc(NC(=O)c3nc(S(=O)(=O)Cc4ccc(C)cc4)ncc3Cl)sc2c1,?,?,-2.2%,?,nt,89.1µM*
CCCC(CCC(=O)Nc1cc([N+](=O)[O-])ccc1O)C(=O)O (stereo not given),4.7%,22.4µM*,1.3%,-14.7%,-5.1%,-11.0%
COc1ccc2nc(NC(=O)c3nc(SCc4ccccc4F)ncc3Cl)sc2c1,-15.4%,0.6%,16.0%,?,nt,8.4%
CCCCCCOc1ccc(CC(=O)O)cc1,nt,nt,7.4%,1.9%,nt,31.4%
